# L3MBTL1 inh – qHTS Assay for the Inhibitors of L3MBTL1; AID 485360, 2010; 0.66% of 230,000 active; AlphaScreen L3MBTL1–H3K9me1 peptide binding; Potency, µM (top dose mostly 57.1 µM), for the others: top-dose activity, negative = inhibition, usual class: inhibitors; Lethal(3)malignant brain tumor-like protein 1 (Homo sapiens), Q9Y468; also: % is scaled to controls: 0 for no effect and ±100 for the full control effect; nearly all actives have a fitted effect of over 60% in size
# Target sequence (Q9Y468 whole entry, looked up): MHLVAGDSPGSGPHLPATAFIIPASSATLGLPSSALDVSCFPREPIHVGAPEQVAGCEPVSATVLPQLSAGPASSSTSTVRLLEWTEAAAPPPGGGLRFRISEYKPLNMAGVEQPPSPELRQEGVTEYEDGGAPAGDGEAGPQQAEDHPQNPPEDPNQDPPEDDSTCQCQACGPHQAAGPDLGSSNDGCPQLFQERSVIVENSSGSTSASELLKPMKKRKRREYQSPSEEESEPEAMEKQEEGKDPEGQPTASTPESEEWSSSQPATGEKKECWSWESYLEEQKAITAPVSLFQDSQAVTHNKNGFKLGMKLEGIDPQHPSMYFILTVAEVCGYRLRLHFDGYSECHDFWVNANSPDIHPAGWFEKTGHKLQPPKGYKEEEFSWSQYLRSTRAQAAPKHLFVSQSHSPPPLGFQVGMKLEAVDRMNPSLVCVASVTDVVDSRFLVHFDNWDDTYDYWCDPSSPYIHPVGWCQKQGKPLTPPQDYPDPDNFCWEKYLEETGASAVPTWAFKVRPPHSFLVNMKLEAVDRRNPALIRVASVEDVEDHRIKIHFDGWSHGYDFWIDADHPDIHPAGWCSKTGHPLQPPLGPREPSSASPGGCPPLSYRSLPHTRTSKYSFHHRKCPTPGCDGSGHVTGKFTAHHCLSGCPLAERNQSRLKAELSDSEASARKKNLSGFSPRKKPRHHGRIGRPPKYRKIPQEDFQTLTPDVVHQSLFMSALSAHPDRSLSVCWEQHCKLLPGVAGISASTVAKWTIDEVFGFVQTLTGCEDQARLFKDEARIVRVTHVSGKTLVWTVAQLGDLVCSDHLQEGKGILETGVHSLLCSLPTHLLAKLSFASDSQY
#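 Read-out is AlphaScreen signal from streptavidin donor and nickel chelate acceptor beads (10 ug/mL final each) bridging L3MBTL1 (50 nM) and biotinylated K9-monomethylated H3(1-15) peptide (75 nM), after 30 min compound exposure at room temperature.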
# G9a block – qHTS Assay for Inhibitors of Histone Lysine Methyltransferase G9a | Potency, µM (titrated, usually from 102 µM), for inactives: top-dose activity, negative = inhibition, actives largely listed as inhibitors | G9a H3K9 monomethylation, AlphaScreen, 2 h | 8.8% of 350,000 active | Histone-lysine N-methyltransferase EHMT2 (Homo sapiens), Q96KQ7; also: % is scaled to controls: 0 for no effect and ±100 for the full control effect; nearly all actives have a fitted effect of over 75% in size
#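 Compounds were preincubated with 20 nM G9a for 15 min, after which biotinylated H3K9 peptide (500 nM) and SAM (20 uM) started a 2 h room-temperature reaction. Monomethylated product was quantified by antibody-based AlphaScreen chemiluminescence.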
# JMJD2A Tudor – qHTS Assay for Inhibitors of JMJD2A-Tudor Domain. AlphaScreen JMJD2A-Tudor / H3K4me3 peptide binding. 4.4% of 390,000 active. Potency, µM (doses to about 114 µM), inactives show top-dose activity change, negative = inhibition, hits mostly inhibitors; also: % is scaled to controls: 0 for no effect and ±100 for the full control effect; nearly all actives have a fitted effect of over 50% in size
# BAZ2B inh – qHTS Assay for Inhibitors of BAZ2B; Bromodomain adjacent to zinc finger domain protein 2B (Homo sapiens), Q9UIF8; AlphaScreen BAZ2B-H3K14Ac peptide displacement; Potency, µM (doses to about 114 µM), for inactives: top-dose activity change, negative = inhibition, usual class: inhibitors; 4.4% of 360,000 active; also: % is scaled to controls: 0 for no effect and ±100 for the full control effect; nearly all actives have a fitted effect of over 60% in size
#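 AlphaScreen displacement of biotin-H3(5-23)K14Ac peptide (50 nM final) from BAZ2B (50 nM final) in PBS pH 7.4, 0.01% Tween-20; complex preformed 30 min RT, then compounds (top 110 uM) 30 min RT, beads 20 min dark.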
# HP1b binding inh – HTS for Inhibitors of HP1-beta Chromodomain Interactions with Methylated Histone Tails; Chromobox protein homolog 1 (Homo sapiens), P83916; AlphaScreen HP1-beta / biotin-H3K9me3 peptide binding; Potency, µM (titrated, usually from 114 µM), inactives show at the highest dose activity change, negative = inhibition, hits mostly inhibitors; 0.56% of 390,000 active; AID 540317, 2011; also: nearly all actives have a fitted effect of over 70% in size
#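 HP1-beta protein (50 nM final) preincubated 30 min at room temperature with biotinylated H3(1-18)K9me3 peptide (50 nM) in PBS pH 7.4, 0.01% Tween-20, then compound added for 30 min. AlphaScreen streptavidin donor/nickel chelate acceptor beads (10 ug/mL final), 30 min dark, luminescence read.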
# GLS inh – qHTS for Inhibitors of Glutaminase (GLS) | Glutaminase kidney isoform, mitochondrial (Homo sapiens), O94925 | GLS enzymatic activity, qHTS titration | Potency, µM (series often up to 45.5 µM), for the others: at the highest dose activity change, negative = inhibition, most hits filed as inhibitors | 0.21% of 410,000 active; also: % is scaled to controls: 0 for no effect and ±100 for the full control effect
#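 hKGA; 45 mM KH2PO4 pH 8.2 + 0.02% Tween-20; cpd via pin tool; 1 mM Gln soln; GluOx/HRP/Amplex Red; RT 30 min; fluor. t0 & final.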
# * hit, by the source's call; ? = inconclusive; / = not tested or not shown; [ ] = remark or other dose. In the library only some 10% were active in any assay of this set; here they are far more common. Calls follow the shape of the dose curve; as a rule, active = well fitted curve in the direction sought with a large enough effect; inconclusive = small, poorly fitted or top-dose-only effect, or another doubt; inactive = no such curve, though single readings can be large; an effect the other way counts as inactive or inconclusive. Potency is read from the fitted curve at half-maximal effect.
SMILES,L3MBTL1 inh,G9a block,JMJD2A Tudor,BAZ2B inh,HP1b binding inh,GLS inh
CC/C(=C\C(=O)c1cccnc1)Nc1ccc(C)c(C)c1,-14%,40µM*,50µM*,-54%,?,10%
c1ccc(CCNCCOc2ccccc2)cc1,-4%,10µM*,2.8µM*,?,-21%,0%
O=[N+]([O-])c1ccc(Sc2nccn2Cc2ccccc2)c([N+](=O)[O-])c1,-13%,45µM*,?,?,-33%,1%
COc1cc(-c2n[nH]c(=S)n2-c2cc(C(F)(F)F)ccc2Cl)cc(OC)c1OC,5%,?,-15%,-33%,29%,5%
CC1CN(CCCOc2ccc([N+](=O)[O-])cc2)CC(C)O1 (stereo not given),3%,10µM*,14µM*,-9%,?,13%
Cc1ccccc1CSCCNC(=O)CN(c1ccccc1)S(=O)(=O)N(C)C,/,8%[59 µM],45µM*,-7%,5%,-10%
Cc1cccn2c(=O)c(C=O)c(Sc3ncccn3)nc12,0%,40µM*,-16%,-18%,29%,-2%
Brc1cccc(-c2nnc(-c3ccccc3)o2)c1,28%[11.4 µM],17%[59 µM],29%,28%,80%,2%
CCc1nnc2c(Nc3ccccc3Br)nc3ccccc3n12,/,8%[59 µM],17%,-1%,37%,-8%
COc1ccc(N/N=C(/C#N)S(=O)(=O)C(C)(C)C)cc1,/,50µM*,-7%[57.1 µM],-37%,28%,0%
NC(=S)N/N=C/c1ccc(-c2ccc([N+](=O)[O-])cc2)o1,-8%,22µM*,-13%,-29%,32%,19%
CC(=O)c1c(C)[nH]c(C(=O)CSc2nnc(NC3CC3)s2)c1C,8%,50µM*,-11%,-23%,64%,4%
N#CC1=C(N)C(C#N)(C#N)C(c2cccnc2)C2CC(c3ccccc3)CC=C12 (stereo not given),-1%,/,-8%,-37%,40%,3%
COc1ccc(NS(=O)(=O)c2ccc(NC(=O)c3ccc(Br)cc3)cc2)nn1,0%,1%,-15%,-14%,23%,-8%
CCN(C(=O)Cn1nnc2sc3c(c2c1=O)CCC(C(C)(C)C)C3)c1cccc(C)c1 (stereo not given),/,5%[59 µM],-18%,-14%,34%,-2%
Cc1cccc(NC(=O)Cn2c(=O)n(CCCS(=O)(=O)C3CCCCC3)c(=O)c3ccccc32)c1,/,9%[59 µM],-9%,-20%,15%,20%
COc1ccc(N(Cc2cccs2)C(=O)Nc2ccccc2)cc1,/,7%[59 µM],5%,1%,45%,3%
CCCCNC(=O)c1sc2ncccc2c1-n1cccc1,/,-29%[59 µM],-4%,-14%,17%[57 µM],1%
COc1ccccc1CNC(=O)CCNC(=O)c1ccco1,-4%,4%,-4%,8%,27%,1%
O=C(N/N=C/c1c[nH]c2ccccc12)c1cccc(Cl)c1,/,-5%,-33%,-6%,21%,14%
Cc1ccc(CCNC(=O)CCCn2c(=O)c3ccccc3n(CC(=O)Nc3cc(Cl)ccc3C)c2=O)cc1,/,27%[59 µM],-8%,15%,64%,2%
Cc1cc(C)c(C)c(OCCN2CCOCC2)c1,/,79µM*,3%,-24%,27%,-7%
Cn1ccnc1C(=O)c1ccc(NN)c([N+](=O)[O-])c1,-14%,22µM*,-32%,?,-16%,0%
Nc1nonc1C(=O)N/N=C/c1ccc(-c2ccc(Cl)c(C(=O)O)c2)o1,-92%,32µM*,-24%,79µM*,14%,2%
CN(C)CCC(=O)c1ccc(F)cc1,4%,?,-12%[11.4 µM],-1%,33%,3%
SMILES,L3MBTL1 inh,G9a block,JMJD2A Tudor,BAZ2B inh,HP1b binding inh,GLS inh
CCOc1ccc(C2C(C#N)=C(N)SC(N)=C2C#N)cc1OCC,/,?,?,?,5%,-18%
C=CCn1c(-c2cc(OC)cc(OC)c2)n[nH]c1=S,8%,?,32µM*,13%,26%,-4%
OC(CN1CCOCC1)c1ccc(F)cc1 (stereo not given),-6%,-41%,20µM*,50µM*,?,4%
C=CCOc1ccc(/C=C\c2nc(O)c([N+](=O)[O-])c(=O)[nH]2)cc1OCC,/,?,-19%,-28%,3%,-21%
COc1ccc(CNCc2ccncc2)cc1OC,3%,-9%,-8%,-7%,62%,3%
CC1CCN(C2=C(NS(=O)(=O)c3ccccc3)C(=O)c3ccccc3C2=O)CC1,11µM*,4µM*,14µM*,6.3µM*,14µM*,?
Cc1cnc(CNc2ncncc2-c2ccoc2)cn1,/,26%[0.501 µM],/,/,/,/
Cc1ccc(C)c(Nc2nc(-c3ccccc3)c3cc(Br)ccc3n2)c1,/,72%[59 µM],36%,29%,66%,-2%
O=C1/C(=C/c2ccncc2)SC(=S)N1N1CCOCC1,/,-124%[59 µM],-21%,-33%,-14%,?
Cc1cc(Cl)c(OCCCCN2CCOCC2)c(Br)c1,-7%,?,3.5µM*,50µM*,?,5%
CCCCn1c(-c2csc3ccccc23)n[nH]c1=S,/,1.4µM*,?,-2%,22%,-20%
Cc1ccc(-n2c(=O)c3ccc(C(=O)NCc4ccccc4Cl)cc3n(CC(=O)Nc3cccc(F)c3)c2=O)cc1,/,-2%[59 µM],-15%,/,16%,3%
C/C(=N\N=C1\NC(=O)C(Cc2ccccc2)S1)c1ccccc1 (stereo not given),-6%,?,63µM*,?,?,5%
COc1cccc(-n2c(=O)c3c(C)c(C)sc3n(CC(=O)Nc3ccccc3OC)c2=O)c1,/,3%[59 µM],-2%,3%,41%,-1%
COc1ccc(Cl)cc1NC(=O)CSc1nnc(Cc2cccn2C)n1-c1ccc(F)cc1,-17%,45µM*,?,?,-19%,4%
Fc1ccc(OCCCCCCN2CCCC2)cc1,-6%,0%[59 µM],-19%,6%,13%,-3%
Cc1cccc(C)c1-n1c(C)cc(/C=N/NC(=O)c2ccncc2)c1C,-8%,?,?,?,15%,10%

# Assay outcomes (PubChem)
